The record followed here is article PMC10726135, “HNF4α isoforms regulate the circadian balance between carbohydrate and lipid metabolism in the liver”.

Over roughly 18,000 sequences, “log2 normalized intensity” has its median near 0.36; the highest 2% begin near 7.3. The entries come from a sample that favours the highest values as a whole.

The target in the assay is T1, HNF4alpha8 (COS-7 nuclear extract) (Homo sapiens, UniProt P41235-5 1-452).
T1 sequence: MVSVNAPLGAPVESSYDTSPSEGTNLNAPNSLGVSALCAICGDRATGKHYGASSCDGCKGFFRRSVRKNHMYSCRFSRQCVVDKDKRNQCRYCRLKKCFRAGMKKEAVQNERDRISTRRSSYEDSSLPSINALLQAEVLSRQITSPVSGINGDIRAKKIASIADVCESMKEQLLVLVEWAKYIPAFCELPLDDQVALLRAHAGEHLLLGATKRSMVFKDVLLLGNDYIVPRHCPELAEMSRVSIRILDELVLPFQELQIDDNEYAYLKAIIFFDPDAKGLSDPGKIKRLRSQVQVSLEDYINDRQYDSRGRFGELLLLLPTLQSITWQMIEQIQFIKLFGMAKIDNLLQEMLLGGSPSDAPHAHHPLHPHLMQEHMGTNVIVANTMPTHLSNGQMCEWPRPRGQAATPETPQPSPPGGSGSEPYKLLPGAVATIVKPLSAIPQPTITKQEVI
Description: protein-binding microarray; COS-7 nuclear extract on double-stranded Agilent 4x180k PBM; binding buffer, salt, pH and temperature not given in the material; high values mean tight binding. To be noted: chain copies: 2; label: 3' end of strand 1 on the slide; dsDNA, one strand shown. An outline of the steps:
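COS-7 cells were transiently transfected by CaPO4 with an expression vector for a human HNF4α isoform, and nuclear extracts were prepared from them. The extracts were applied to a custom Agilent SurePrint G3 4x180k array of double-stranded ~60-nt oligonucleotides, with ~44,000 test sequences spotted in quadruplicate. An Agilent G2565CA scanner imaged bound HNF4α at 2-µm resolution. Binding signal is the background-corrected, normalized gProcessedSignal from Agilent software.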
With “TCAGGAGCCCCACAGAGCAAAGGTCATGCAGCCTAGGGAGATTAGAGTATCGGTCGA”, the binding signal is 6.34 log2 normalized intensity.
As to “CTAACCAGCTCTATCAGTCTGGGTCCAGTCGCCTAGGGAGATTAGAGTATCGGTCGA”, the binding signal was 2.82 log2 normalized intensity.
On to “CCTCTTGCGTGTTATCTATGGAACATGGACGCCTAGGGAGATTAGAGTATCGGTCGA”, for which the binding signal is 2.5 log2 normalized intensity.
Regarding “ACCTTTGCCCTTGACTTTTTGTGGGGGCAGGCCTAGGGAGATTAGAGTATCGGTCGA”, the binding signal was 3.39 log2 normalized intensity.
The figure for “AGAACCTGCCCATGACCTTTGGACTGTGACGCCTAGGGAGATTAGAGTATCGGTCGA” is 10.2 log2 normalized intensity; for “AATTCTTAAGCCAAAGTCCAAGTTGGTGAGGCCTAGGGAGATTAGAGTATCGGTCGA” it is 3.81 log2 normalized intensity; for “CACACTGCAGCAAAACTTTAGGACTTTGAAGCCTAGGGAGATTAGAGTATCGGTCGA” it is 4.12 log2 normalized intensity.
The figure for “CTGCTTTTGGAATTTGACCTCATTTGCTCCGCCTAGGGAGATTAGAGTATCGGTCGA” is 6.52 log2 normalized intensity.
In the case of “GTGACCTTTGACCTCAGAGAGCCGGAAACTGCCTAGGGAGATTAGAGTATCGGTCGA”, the binding signal amounted to 8.02 log2 normalized intensity.
Under “ATTAGAGAACATGTACTTTGTACTGCTTATGCCTAGGGAGATTAGAGTATCGGTCGA” stands 4.99 log2 normalized intensity; under “GGACTTTGGCCCTCAGCCCAATGTGGTAGGGCCTAGGGAGATTAGAGTATCGGTCGA”, 6.09 log2 normalized intensity.
On to “CTTCGCTGGAATGTCACAGGGATTACGATCGCCTAGGGAGATTAGAGTATCGGTCGA”, for which the binding signal came out at 0.569 log2 normalized intensity.
Take “CCCATCCCAGAGGTCAAACTATCTGAGGTGGCCTAGGGAGATTAGAGTATCGGTCGA”: the binding signal stood at 1.93 log2 normalized intensity.
Consider “ACAGGAGATCAGATGGGGTGAACTTTGGACGCCTAGGGAGATTAGAGTATCGGTCGA”, for which the binding signal was 9.11 log2 normalized intensity.
Take “CCACCCTATTGATGCAAGGACAATGTCTAGGCCTAGGGAGATTAGAGTATCGGTCGA”: the binding signal worked out at 1.38 log2 normalized intensity.
As for “CCCACAGAGGGGGTTTGTTTTTTGCCCTTTGCCTAGGGAGATTAGAGTATCGGTCGA”, the binding signal is 5.27 log2 normalized intensity.
In the case of “ATAGCAAAAGTGACCTTTGCTCCAGTTCCCGCCTAGGGAGATTAGAGTATCGGTCGA”, the binding signal was 8.52 log2 normalized intensity.
As for “AATGGAGTTTGGTTTAAAGTTCAAGTCATAGCCTAGGGAGATTAGAGTATCGGTCGA”, the binding signal stood at 2.74 log2 normalized intensity.
Turning to “CTTGGCACTTAGCACAAGTGACTATTCTGGGCCTAGGGAGATTAGAGTATCGGTCGA”, the binding signal came out at 0.0244 log2 normalized intensity.
On to “CAGTTTGACCTTTGCATTCTTACCCAAGCCGCCTAGGGAGATTAGAGTATCGGTCGA”, for which the binding signal was 5.1 log2 normalized intensity.
Under “CCCATCCGCAGTGGGAGAGCAAGGGTCAAGGCCTAGGGAGATTAGAGTATCGGTCGA” stands 4.51 log2 normalized intensity.
With “TTAACCTCTATTGACCTTCTTATTTGGAGAGCCTAGGGAGATTAGAGTATCGGTCGA”, the binding signal was 2.41 log2 normalized intensity.
The figure for “TGTTTTTTGCCCTTTGTACCCACACACACCGCCTAGGGAGATTAGAGTATCGGTCGA” is 7.36 log2 normalized intensity; for “GGGGCCTAGCTTGTAAAGGGTAATCTGCTTGCCTAGGGAGATTAGAGTATCGGTCGA” it is -0.484 log2 normalized intensity.
Under “ATCTCATCCTGTGACCAAGAATGTCTAACCGCCTAGGGAGATTAGAGTATCGGTCGA” stands -0.428 log2 normalized intensity; under “ACACACAATAAGGACTTTGGACCGTCTTGTGCCTAGGGAGATTAGAGTATCGGTCGA”, 8.19 log2 normalized intensity.
Take “TTAGCTATTTGACCTTCGGCCTCAATTATAGCCTAGGGAGATTAGAGTATCGGTCGA”: the binding signal was 7.29 log2 normalized intensity.
Under “AGATGGTCAAAGGTTGATGGTATGTTTCAGGCCTAGGGAGATTAGAGTATCGGTCGA” stands 3.86 log2 normalized intensity; under “TTTGAACACCTCTTCTTTCTTCTCTGGTACGCCTAGGGAGATTAGAGTATCGGTCGA”, 1.8 log2 normalized intensity.
In the case of “AAATGTACTGGATATAGCCAGATGTCCTTTGCCTAGGGAGATTAGAGTATCGGTCGA”, the binding signal is 2.37 log2 normalized intensity.
In the case of “CCCAGGGACTTTGGCCTTACTTGGCCTGTTGCCTAGGGAGATTAGAGTATCGGTCGA”, the binding signal was 3.01 log2 normalized intensity.
For “AATCAACCTTTGATCGTTTGCATGCAGGGCGCCTAGGGAGATTAGAGTATCGGTCGA”, the binding signal was 3.98 log2 normalized intensity.
The figure for “TTTGTCAAATGCTTCCAAGAATTTAAGAGAGCCTAGGGAGATTAGAGTATCGGTCGA” is -0.862 log2 normalized intensity; for “CTGCCCAGACCTTATCTTGCATTTCTTCAGGCCTAGGGAGATTAGAGTATCGGTCGA” it is 0.246 log2 normalized intensity; for “CCTGATGACAACTGAATGTGACCTTTTGGAGCCTAGGGAGATTAGAGTATCGGTCGA” it is 6.26 log2 normalized intensity.
As for “GGGGCCCCATCGACCTTTGCTCCCGACTCTGCCTAGGGAGATTAGAGTATCGGTCGA”, the binding signal stood at 8.88 log2 normalized intensity.
Consider “GTAGAGACCTGTCTTCCTGGTGACCTTTGTGCCTAGGGAGATTAGAGTATCGGTCGA”, for which the binding signal was determined as 7.95 log2 normalized intensity.
Regarding “ATGGTGTTTGCTTTGTGAAGGCTTATCTGCGCCTAGGGAGATTAGAGTATCGGTCGA”, the binding signal is 0.591 log2 normalized intensity.
Under “ATGGGATGACCTTTGAGCAATAGGAAATGGGCCTAGGGAGATTAGAGTATCGGTCGA” stands 4.79 log2 normalized intensity; under “GTGAGTGGACTTTGGTCCTGGTCAGACTTGGCCTAGGGAGATTAGAGTATCGGTCGA”, 6.78 log2 normalized intensity; under “ATGACCTTTACCCCCATTTGGTAATGGGCCGCCTAGGGAGATTAGAGTATCGGTCGA”, 5.46 log2 normalized intensity.
Turning to “TTATCATGTGGTATTAACATGTAAATATGAGCCTAGGGAGATTAGAGTATCGGTCGA”, the binding signal is 1.36 log2 normalized intensity.
Turning to “TAGGCATGCAAACTTTGTTTAATGATTGCAGCCTAGGGAGATTAGAGTATCGGTCGA”, the binding signal came out at 0.0707 log2 normalized intensity.
